PubChem BioAssay (EPA / NIEHS)
Inconclusive results are not listed. Calls of active or inactive are those of the source. Rule for the calls, unless noted: active = hit-call score of the fitted dose curve at least 0.9, where 1 is the maximum; inconclusive = response in the unintended direction; inactive = score below 0.9.

tested on: DIO2 (gene 1734); test: CCTE_GLTED_hDIO2: CCTE's human Deiodinase 2 (DIO2) Inhibition Assay, Great Lakes Toxicology and Ecology Division (GLTED) Lab (AID 2284050)
Procedure, shortened: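 hDIO2 enzyme + test chem, 3 h → free iodide from substrate; step 2: Sandell-Kolthoff (Ce IV reduction by As, iodide-catalysed), spectrophotometric read. Triplicate plates; DMSO = baseline.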

SMILES	AC50	outcome
CC(C)=CCCC(C)=CCCC(C)=CCO	28.5 µM (active)	
O=C(Oc1ccccc1)c1ccc(O)cc1	72.2 µM (active)	
CCCCCCCCCCCCCC(=O)O	100 µM (active)	
O=Nc1ccc(Nc2ccccc2)cc1	64.2 µM (active)	
CCC(=O)/C=C/C1C(C)=CCCC1(C)C (configuration not stated)	93.1 µM (active)	
CCCCCCCCCCCCCCCC(=O)OC[C@H](O)[C@H]1OC(=O)C(O)=C1O	27.5 µM (active)	
CCCCCCCCCCCCN		inactive

tested on: not listed separately; test: CCTE_Shafer_MEA_dev_spike_duration_mean: CCTE's Neural Network Formation Assay for Mean Spike Duration, Shafer Lab (AID 2284051; active = hit-call score of the fitted dose curve at least 0.9, where 1 is the maximum; inactive = score below 0.9;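 for AC50: potency for a decrease in mean network spike duration versus DMSO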)
Protocol: CCTE_Shafer_MEA_dev assay is conducted using Axion Biosystems 48 well microelectrode array (MEA) plates and Maestro recording system. Each well of the MEA plate contains a grid of 16 microelectrodes embedded in the culture surface. Electrically active cells, such as neurons, can be cultured over the electrodes, and electrical activity in these cells can be recorded extracellularly. The spontaneous firing of neurons is captured from each electrode on a microsecond timescale providing both temporally and spatially precise data. […] The CCTE_Shafer_MEA_dev assay uses primary cultures of rat cortical neurons. Recordings are made on days post-plating 5, 7, 9 and 12. As these cultures mature over time, neural networks develop functional activity and form cohesive networks in which electrical activity can be highly coordinated. CCTE_Shafer_MEA_dev_spike_duration_mean is 1 of 19 assay components of the CCTE_Shafer_MEA_dev assay. It measures the average duration of network spikes (temporally-clustered groups of action potential firing across multiple electrodes) during a recording in a microelectrode array (MEA) using Axion Biosystems Maestro 768 channel amplifier with the AxIS adaptive spike detector. To collapse across multiple recordings made on days post-plating 5, 7, 9 and 12, the trapezoidal area-under-the-curve of the component is calculated.Data from the assay component CCTE_Shafer_MEA_dev_spike_duration_mean was analyzed into 1 assay endpoint. This assay endpoint, CCTE_Shafer_MEA_dev_spike_duration_mean, was analyzed in the negative analysis fitting direction relative to DMSO as the negative control and baseline of activity. Using a type of functional reporter, gain or loss-of-signal activity can be used to understand electrical activity.
On the day prior to culture, each well was coated thoroughly with 150 uL of 0.05% polyethyleneimine (PEI, Sigma Cat P3143) in 50 mM HEPES (Sigma Cat H7523) at a pH of 8. The plate was incubated at 37C for one hour. PEI was rinsed out with 500 uL of sterile water three times. Plates were stored at 4C until the day of culture. […]

SMILES	outcome	AC50
CN(C)C(=N)N=C(N)N	inactive	
N#Cc1ccc(CC(=NNC(=O)Nc2ccc(OC(F)(F)F)cc2)c2cccc(C(F)(F)F)c2)cc1		685 nM (active)
c1ccc2c(c1)c1cccc3ccc4cccc2c4c31	inactive	

tested on: not listed separately; test: CCTE_Shafer_MEA_dev_network_spike_duration_std: CCTE's Neural Network Formation Assay for Standard Deviation of Network Spike Duration, Shafer Lab (AID 2284052; active = hit-call score of the fitted dose curve at least 0.9, where 1 is the maximum; inactive = score below 0.9;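 note: hits are decreases in network spike duration SD versus DMSO vehicle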)
Procedure, shortened: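 Rat cortical cultures, 1.5 x 10^5 cells/well, exposed continuously from plating to DIV 12 with media/compound renewal at DIV 5, 9. Spontaneous activity recorded DIV 5/7/9/12, AxIS adaptive spike detector; AUC across days; negative direction vs DMSO.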

SMILES	outcome	AC50
CN(C)C(=N)N=C(N)N	inactive	
N#Cc1ccc(CC(=NNC(=O)Nc2ccc(OC(F)(F)F)cc2)c2cccc(C(F)(F)F)c2)cc1		525 nM (active)
c1ccc2c(c1)c1cccc3ccc4cccc2c4c31	inactive	

tested on: not listed separately; test: CCTE_Shafer_MEA_dev_per_network_spike_spike_number_mean: CCTE's Neural Network Formation Assay for Mean Number of Spikes in a Network Spike, Shafer Lab (AID 2284053; active = hit-call score of the fitted dose curve at least 0.9, where 1 is the maximum; inactive = score below 0.9;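 for AC50: fitted as decrease in spikes per network spike relative to DMSO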)
Procedure, shortened: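 Rat cortical primary cultures on 48-well MEA; compound from day 0, re-dosed with full media change DIV 5, 9. Recorded DIV 5, 7, 9, 12; spikes in 0.05 s window at network-spike peak ÷ total network spikes; AUC; loss vs DMSO.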

SMILES	outcome	AC50
CN(C)C(=N)N=C(N)N	inactive	
N#Cc1ccc(CC(=NNC(=O)Nc2ccc(OC(F)(F)F)cc2)c2cccc(C(F)(F)F)c2)cc1		1.08 µM (active)
c1ccc2c(c1)c1cccc3ccc4cccc2c4c31	inactive	

tested on: not listed separately; test: CCTE_Shafer_MEA_dev_per_network_spike_spike_percent: CCTE's Neural Network Formation Assay for Percent of Spikes in a Network Spike, Shafer Lab (AID 2284054; active = hit-call score of the fitted dose curve at least 0.9, where 1 is the maximum; inactive = score below 0.9)
Procedure, shortened: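 Rat primary cortical neurons were grown on 48-well MEA plates (16 electrodes/well), exposed from plating day 0 through day 12, with treatment renewed on DIV 5 and 9. Percent of spikes within 0.05 s network-spike peaks was measured, summarised as AUC across days 5, 7, 9, 12.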

SMILES	outcome
CN(C)C(=N)N=C(N)N	inactive
N#Cc1ccc(CC(=NNC(=O)Nc2ccc(OC(F)(F)F)cc2)c2cccc(C(F)(F)F)c2)cc1	inactive
c1ccc2c(c1)c1cccc3ccc4cccc2c4c31	inactive

tested on: DIO3 (gene 1735); test: CCTE_GLTED_hDIO3: CCTE's human Deiodinase 3 (DIO3) Inhibition Assay, Great Lakes Toxicology and Ecology Division (GLTED) Lab (AID 2284055);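 note: potency is for inhibition seen as loss of released iodide signal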
Procedure, shortened: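 Absorbance from the Sandell-Kolthoff reaction reports iodide released by human DIO3 during a 3-hour incubation with chemical. Inhibition scored as signal loss against DMSO controls.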

SMILES	AC50
CC(C)=CCCC(C)=CCCC(C)=CCO	17.9 µM (active)
O=C(Oc1ccccc1)c1ccc(O)cc1	52.9 µM (active)
CCCCCCCCCCCCCC(=O)O	156 µM (active)
O=Nc1ccc(Nc2ccccc2)cc1	55.1 µM (active)
CCC(=O)/C=C/C1C(C)=CCCC1(C)C (configuration not stated)	56.6 µM (active)
CCCCCCCCCCCCCCCC(=O)OC[C@H](O)[C@H]1OC(=O)C(O)=C1O	4.09 µM (active)
CCCCCCCCCCCCN	141 µM (active)

tested on: not listed separately; test: CCTE_Shafer_MEA_dev_LDH: CCTE's Lactate Dehydrogenase Assay for Cytotoxicity in the Neural Network Formation Assay, Shafer Lab (AID 2284068);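 note: exposure for twelve days from plating with re-dosing on DIV 5 and 9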
Procedure, shortened: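 Rat cortical primary neurons, MEA culture; dosing day 0–12, full medium plus compound exchange DIV 5, 9. Read-out: LDH enzyme activity, spectrophotometric. DMSO = negative control/baseline; signal loss → cytotoxicity.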

SMILES	outcome	AC50
CN(C)C(=N)N=C(N)N	inactive	
N#Cc1ccc(CC(=NNC(=O)Nc2ccc(OC(F)(F)F)cc2)c2cccc(C(F)(F)F)c2)cc1		15 µM (active)
c1ccc2c(c1)c1cccc3ccc4cccc2c4c31	inactive	

tested on: not listed separately; test: CCTE_Shafer_MEA_acute_AB: CCTE's Alamar Blue Assay for Cytotoxicity in the Neural Acute Assay, Shafer Lab (AID 2284069);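 note: active compounds lower the viability signal compared with DMSO wells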
Procedure, shortened: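 Read-out: resazurin fluorescence (ex 544, em 590 nm) after CTB reagent at 1:6 dilution in fresh media. Cells: primary rat cortical neuron networks, DIV 13 or 15, chemically exposed on MEA plates; DMSO as negative control/baseline.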

SMILES	outcome
Cc1cc(C2(c3cc(C)c(O)cc3C)OS(=O)(=O)c3ccccc32)c(C)cc1O	inactive
CCCCCCCCC=O	inactive
NCCNCCN	inactive
C=C[Si](OCC)(OCC)OCC	inactive
OC[C@H]1O[C@H](O[C@]2(CCl)O[C@H](CCl)[C@@H](O)[C@@H]2O)[C@H](O)[C@@H](O)[C@H]1Cl	inactive
C[C@H]1C[C@@H]2[C@H]([C@@H](O)C[C@@]3(C)[C@H]2CC[C@]3(O)C(=O)CO)[C@@]2(C)C=CC(=O)C=C12	inactive
CC(C)(COC(=O)c1ccccc1)COC(=O)c1ccccc1	inactive

tested on: not listed separately; test: CCTE_Shafer_MEA_dev_AB: CCTE's Alamar Blue Assay for Cytotoxicity in the Neural Network Formation Assay, Shafer Lab (AID 2284083);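 note: resazurin reduction fluorescence as viability of cultured neurons; twelve days of exposure from plating with re-dosing on DIV 5 and 9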
Procedure, shortened: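 Rat cortical primary cultures, 1.5 x 10^5 cells/well on MEA; continuous compound exposure over 12 days of network development, re-dosed with full medium change DIV 5 and 9. Alamar Blue fluorescence; loss of signal = cytotoxicity vs DMSO baseline.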

SMILES	outcome
CN(C)C(=N)N=C(N)N	inactive
N#Cc1ccc(CC(=NNC(=O)Nc2ccc(OC(F)(F)F)cc2)c2cccc(C(F)(F)F)c2)cc1	inactive
c1ccc2c(c1)c1cccc3ccc4cccc2c4c31	inactive

tested on: not listed separately; test: CCTE_Shafer_MEA_dev_mutual_information_norm: CCTE's Neural Network Formation Assay for Mutual Information Normalization, Shafer Lab (AID 2284091; active = hit-call score of the fitted dose curve at least 0.9, where 1 is the maximum; inactive = score below 0.9;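 for AC50: mutual information between electrodes summarised as area under curve across four recording days; potency is for a decrease in mutual information relative to DMSO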)
Procedure, shortened: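 Primary rat cortical neurons on PEI-coated 48-well MEA plates, 1.5 x 10^5 cells/well, exposed from day 0 through day 12 with re-dosing at DIV 5 and 9. Mutual information between electrodes recorded days 5, 7, 9, 12; trapezoidal AUC, loss-of-signal fit versus DMSO.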

SMILES	outcome	AC50
CN(C)C(=N)N=C(N)N	inactive	
N#Cc1ccc(CC(=NNC(=O)Nc2ccc(OC(F)(F)F)cc2)c2cccc(C(F)(F)F)c2)cc1		672 nM (active)
c1ccc2c(c1)c1cccc3ccc4cccc2c4c31	inactive	
